The nature of assay [1]: antimalarial activity against Dd2 strain (AID 2302;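 active = growth inhibition above 50% at the single 2 µM test dose, taken to imply half-maximal potency below 2 µM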;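 note: 0% = DMSO untreated growth and 100% = chloroquine plus artemisinin killed control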). The settings on record: P. falciparum Dd2 in RBCs, LDH growth readout, 72 h; at 2 µM; active compounds read high.
A short description of assay [2]: HepG2 cytotoxicity, primary screen, cytotoxicity control for P. falciparum antimalarial project, cell-based, ATP luminescence (AID 2303;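 active = inhibition above 50%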;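 note: 0% = DMSO wells and 100% = digitonin-killed cells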). The following applies: HepG2 viability, 24-48 h, at 10 µM, active compounds read high.
The target of assay [3] is L-lactate dehydrogenase (Plasmodium falciparum (isolate CDC / Honduras)) (UniProt Q27743). As to the kind of experiment: PfLDH activity inhibition – cell lysate, 3D7 strain, counter-screen for P. falciparum growth inhibition project (AID 2304).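 Note: 0% = vehicle and 100% = reference inhibitor.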 The settings on record: P. falciparum 3D7 crude extract, LDH APAD/NBT absorbance; at 2 µM; active compounds read high.
Chain of L-lactate dehydrogenase (Plasmodium falciparum (isolate CDC / Honduras)) (Q27743 whole entry, looked up): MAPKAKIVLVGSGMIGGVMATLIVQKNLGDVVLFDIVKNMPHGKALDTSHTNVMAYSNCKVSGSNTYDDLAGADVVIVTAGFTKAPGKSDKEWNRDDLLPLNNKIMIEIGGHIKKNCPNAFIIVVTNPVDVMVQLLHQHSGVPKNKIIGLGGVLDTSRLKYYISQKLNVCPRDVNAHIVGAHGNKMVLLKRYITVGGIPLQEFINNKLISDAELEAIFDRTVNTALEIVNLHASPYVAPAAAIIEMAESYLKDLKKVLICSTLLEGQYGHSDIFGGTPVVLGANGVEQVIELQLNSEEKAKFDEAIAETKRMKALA
A short description of assay [4]: inhibition of 3D7 malaria parasite growth – strain 3D7 (AID 2306).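 Note: 0% = DMSO wells and 100% = chloroquine plus artemisinin control wells.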 The following applies: P. falciparum 3D7 erythrocytic growth, LDH absorbance, 72 h; at 2 µM; active compounds read high.
Assay [5] addresses Calcium-dependent protein kinase 1 (Plasmodium falciparum (isolate 3D7)) (UniProt P62344). As to the kind of experiment: PfCDPK1 kinase inhibitors, biochemical, TCAMS library (AID 1159585; cut-off not given, nearly all actives have IC50 up to about 0.98 µM;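 note: inhibitors leave more ATP so luminescence rises with inhibition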). The settings on record: recombinant PfCDPK1, Kinase-Glo ATP depletion luminescence.
Assay [6] concerns the target Plasmodium falciparum protein kinase 6 (PK6, PF3D7_1337100) (UniProt Q8IDW1). Nature of the assay: PfPK6 kinase inhibitors, biochemical, TCAMS library (AID 1159586). The settings on record: recombinant PfPK6, Kinase-Glo ATP depletion luminescence.
Assay [7] deals with Protein kinase 7 (PK7), Plasmodium falciparum 3D7 (PF3D7_0213400) (UniProt Q7YTF7). As to the kind of experiment: inhibition of Plasmodium PK7 catalytic activity – biochemical, TCAMS antimalarial set, Kinase-Glo luminescence (AID 1159587). The following applies: recombinant PfPK7, Kinase-Glo ATP depletion luminescence.
Chain of Protein kinase 7 (PK7), Plasmodium falciparum 3D7 (PF3D7_0213400) (Q7YTF7 1-343): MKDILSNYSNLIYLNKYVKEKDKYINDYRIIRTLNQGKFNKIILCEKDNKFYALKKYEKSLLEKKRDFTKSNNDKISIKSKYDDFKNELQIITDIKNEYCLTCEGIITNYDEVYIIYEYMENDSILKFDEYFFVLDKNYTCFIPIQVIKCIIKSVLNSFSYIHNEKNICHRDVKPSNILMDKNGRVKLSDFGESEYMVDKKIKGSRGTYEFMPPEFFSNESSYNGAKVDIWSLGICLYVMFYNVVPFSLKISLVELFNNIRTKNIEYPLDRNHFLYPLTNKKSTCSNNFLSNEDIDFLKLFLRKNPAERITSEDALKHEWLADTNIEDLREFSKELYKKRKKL
Assay [8] deals with Calcium-dependent protein kinase 4 (Plasmodium falciparum (isolate 3D7)) (UniProt Q8IBS5). Nature of the assay: PfCDPK4 kinase inhibitors, biochemical, TCAMS library (AID 1159588; cut-off not given, nearly all actives have IC50 up to about 0.91 µM). The settings on record: recombinant PfCDPK4, Kinase-Glo ATP depletion luminescence.
Chain of Calcium-dependent protein kinase 4 (Plasmodium falciparum (isolate 3D7)) (Q8IBS5 whole entry, looked up): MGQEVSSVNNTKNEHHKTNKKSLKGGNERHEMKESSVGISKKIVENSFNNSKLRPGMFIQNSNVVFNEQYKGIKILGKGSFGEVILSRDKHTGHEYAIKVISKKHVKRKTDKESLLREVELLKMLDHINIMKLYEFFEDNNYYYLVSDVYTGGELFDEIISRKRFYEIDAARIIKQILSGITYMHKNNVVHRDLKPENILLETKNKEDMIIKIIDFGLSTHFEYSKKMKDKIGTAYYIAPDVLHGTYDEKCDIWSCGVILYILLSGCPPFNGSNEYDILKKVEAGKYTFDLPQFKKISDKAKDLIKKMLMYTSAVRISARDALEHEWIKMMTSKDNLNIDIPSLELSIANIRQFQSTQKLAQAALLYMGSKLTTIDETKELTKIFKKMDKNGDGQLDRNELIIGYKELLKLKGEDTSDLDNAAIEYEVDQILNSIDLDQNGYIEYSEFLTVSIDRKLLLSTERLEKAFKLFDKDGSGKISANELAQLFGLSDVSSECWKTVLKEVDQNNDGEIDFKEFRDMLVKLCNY

This note sets out measurements from PubChem BioAssay.

A number with no mark means an inactive call. For some of these results: Entries with a potency or affinity are not part of this list. The source made the active and inactive calls. Unless noted, the rule behind the calls is not given here.

Chain of Calcium-dependent protein kinase 1 (Plasmodium falciparum (isolate 3D7)) (P62344 whole entry, looked up): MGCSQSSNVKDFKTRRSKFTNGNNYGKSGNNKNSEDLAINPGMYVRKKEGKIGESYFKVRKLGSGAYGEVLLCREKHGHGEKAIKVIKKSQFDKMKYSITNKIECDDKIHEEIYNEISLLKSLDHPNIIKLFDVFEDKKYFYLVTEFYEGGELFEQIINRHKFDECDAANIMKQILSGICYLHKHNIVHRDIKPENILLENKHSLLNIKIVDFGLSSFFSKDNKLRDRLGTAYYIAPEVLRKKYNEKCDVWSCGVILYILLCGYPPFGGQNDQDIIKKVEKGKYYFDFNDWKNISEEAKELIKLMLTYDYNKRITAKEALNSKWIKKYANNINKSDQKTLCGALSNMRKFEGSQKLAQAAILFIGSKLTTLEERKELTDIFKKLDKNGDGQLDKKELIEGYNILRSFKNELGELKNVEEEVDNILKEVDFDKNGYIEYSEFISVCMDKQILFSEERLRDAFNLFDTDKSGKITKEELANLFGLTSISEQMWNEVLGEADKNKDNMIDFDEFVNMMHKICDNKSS
Chain of Plasmodium falciparum protein kinase 6 (PK6, PF3D7_1337100) (Q8IDW1 1-305): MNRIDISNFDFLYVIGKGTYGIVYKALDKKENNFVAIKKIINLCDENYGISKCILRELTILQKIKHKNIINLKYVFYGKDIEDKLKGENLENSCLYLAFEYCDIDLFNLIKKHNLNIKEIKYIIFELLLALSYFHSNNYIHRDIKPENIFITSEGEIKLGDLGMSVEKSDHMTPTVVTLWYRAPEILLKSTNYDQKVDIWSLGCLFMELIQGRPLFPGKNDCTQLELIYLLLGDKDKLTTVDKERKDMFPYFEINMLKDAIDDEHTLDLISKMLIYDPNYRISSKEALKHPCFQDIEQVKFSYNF

For `Nc1ncc(Cc2cc(Cl)c(N)c3ncccc23)c(N)n1`, the growth inhibition in assay [1] is 95% (active); in assay [4] it was 89% (active). The inhibition in assay [2] was 5%; in assay [3] it was 1%. Further, the result in assay [5], in assay [6], in assay [7] and in assay [8] was inactive.
With `COc1ccc(NC(=O)c2ccc(-c3nc(-c4ccc(Cl)cc4)cs3)cc2)cc1N1CCN(C)CC1`, the values for the growth inhibition in assay [1] and in assay [4] were 34% and 91% (active), respectively. Besides, the inhibition in assay [2] is 30%; in assay [3] it was 0%. The result in assay [5], in assay [6], in assay [7] and in assay [8] was inactive.
Regarding `CCNc1cc(CCCC(=O)OCC)nc(Nc2ccc(C)cc2)n1`, the growth inhibition is 63% (active) in assay [1] and 101% (active) in assay [4]. Also, the inhibition in assay [2] was 17%; in assay [3], -4%. Further, the outcome in assay [5], in assay [6], in assay [7] and in assay [8] was inactive.
For `Cc1ccc(NC(=O)Cc2noc(CC3CCCN3C(=O)N[C@@H](C)c3ccccc3)n2)cc1` (stereo not given in full), the growth inhibition in assay [1] was 90% (active); in assay [4], 95% (active). Further, the inhibition in assay [2] was 1%; in assay [3], -1%. Besides, the result in assay [5], in assay [6], in assay [7] and in assay [8] was inactive.
Take `COc1ccc(N2CCN(CCCOc3ccc(NC(=O)c4cc(Cl)cc(Cl)c4)cc3)CC2)c(OC)c1`: the growth inhibition in assay [1] was 41%; in assay [4], 100% (active). Moreover, the values for the inhibition in assay [2] and in assay [3] were 38% and 2%, respectively. Besides, the outcome in assay [5], in assay [6], in assay [7] and in assay [8] was inactive.
`CN1CCCN(c2ccnc3cc4c(cc23)N(C(=O)c2ccccc2Cl)CC4)CC1`: the growth inhibition in assay [1] was 30%; in assay [4] it was 88% (active). Further, the inhibition was 4% in assay [2] and 3% in assay [3]. Also, the outcome in assay [5], in assay [6], in assay [7] and in assay [8] was inactive.
Consider `COc1ccc(NC(=O)NCC2CCCN(CCCCCNC(=O)/C=C/c3ccc(Cl)c(Cl)c3)C2)c(OC)c1` (stereo not given), for which the growth inhibition in assay [1] is -2%; in assay [4], 95% (active). Also, the values for the inhibition in assay [2] and in assay [3] were 8% and -6%, respectively. Besides, the result in assay [5], in assay [6], in assay [7] and in assay [8] was inactive.
For the molecule `COc1cccc(NC(=O)c2cc(Br)cc(N3CCN(c4ccncc4)CC3)c2)c1`, the growth inhibition in assay [1] was 79% (active); in assay [4], 100% (active). Also, the results for the inhibition in assay [2] and in assay [3] were 30% and 0%, respectively. The result in assay [5], in assay [6], in assay [7] and in assay [8] was inactive.
For `CCOC(=O)C(=O)N1c2ccc(OCC)cc2-c2c(ssc2=S)C1(C)C`, the results for the growth inhibition in assay [1] and in assay [4] were 100% (active) and 99% (active), respectively. Also, the results for the inhibition in assay [2] and in assay [3] were 5% and -4%, respectively. The outcome in assay [5], in assay [6], in assay [7] and in assay [8] was inactive.
For `Cc1cc(N(C)CCN(C)C)nc(Nc2ccc(Br)cc2)n1`, the growth inhibition in assay [1] is 23%; in assay [4], 97% (active). In addition, the inhibition in assay [2] was 7%; in assay [3], -1%. Besides, the result in assay [5], in assay [6], in assay [7] and in assay [8] was inactive.
`CN(C)C(CNC(=O)c1cc(-c2ccncc2)c(-c2ccc(NC(=O)Nc3ccccc3)cc2)o1)c1ccccc1` (stereo not given): the growth inhibition was 96% (active) in assay [1] and 101% (active) in assay [4]. The inhibition in assay [2] was 19%; in assay [3], 4%. Further, the result in assay [5], in assay [6], in assay [7] and in assay [8] was inactive.
Regarding `OC(CNCc1ccccc1OCc1ccccc1)c1cccc(I)c1` (stereo not given), the growth inhibition in assay [1] and in assay [4] was 100% (active) in each case. The inhibition in assay [2] was 2%; in assay [3] it was -1%. Also, the result in assay [5], in assay [6], in assay [7] and in assay [8] was inactive.
On to `CC(C)CNCc1cccc(-c2ccc(CN(C(=O)NCCc3ccccc3)C3CCN(Cc4ccccc4)CC3)cc2)c1`, for which the figures for the growth inhibition in assay [1] and in assay [4] were 47% and 98% (active), respectively. Further, the inhibition in assay [2] was 99% (active); in assay [3], 5%. Further, the result in assay [5], in assay [6], in assay [7] and in assay [8] was inactive.
As to `COc1ccc(CCNC(=O)c2cc3c(=O)n4cccc(C)c4nc3n(C)c2=N)cc1`, the growth inhibition in assay [1] and in assay [4] was 99% (active) in each case. For the same molecule, the inhibition was 22% in assay [2] and 4% in assay [3]. In addition, the result in assay [5], in assay [6], in assay [7] and in assay [8] was inactive.
Regarding `Cc1ccc2nc(-c3ccc(C(=O)NC4CCN(Cc5ccccc5)CC4)s3)[nH]c2c1`, the growth inhibition was 83% (active) in assay [1] and 97% (active) in assay [4]. Also, the inhibition in assay [2] was 13%; in assay [3] it was -5%. For the same molecule, the result in assay [5], in assay [6], in assay [7] and in assay [8] was inactive.
As for `OC(CNc1ccnc(Nc2ccc(Cl)cc2)n1)c1ccc(C(F)(F)F)cc1` (stereo not given), the growth inhibition is 94% (active) in assay [1] and 101% (active) in assay [4]. Further, the inhibition is -2% in assay [2] and -6% in assay [3]. The result in assay [5], in assay [6], in assay [7] and in assay [8] was inactive.
For the molecule `Cc1cc(N[C@@H](CC(C)C)C(=O)NCCOc2ccccc2)nc(NCCOc2ccccc2)n1`, the growth inhibition in assay [1] was 6%; in assay [4] it was 89% (active). The inhibition in assay [2] is -4%; in assay [3] it was -2%. Besides, the outcome in assay [5], in assay [6], in assay [7] and in assay [8] was inactive.
In the case of `FC(F)(F)c1ccc2nc(-c3ccc(-c4ccc(CN5CCN(c6cnccn6)CC5)cc4)s3)[nH]c2c1`, the growth inhibition in assay [1] is 99% (active); in assay [4] it was 101% (active). For the same molecule, the inhibition in assay [2] is 23%; in assay [3] it was -7%. Also, the outcome in assay [5], in assay [6], in assay [7] and in assay [8] was inactive.
In the case of `COc1ccc(NC(=O)Nc2nc(-c3ccc(Cl)c(C)c3)cs2)cc1N1CCN(C)CC1`, the growth inhibition in assay [1] was 89% (active); in assay [4], 99% (active). In addition, the figures for the inhibition in assay [2] and in assay [3] were 9% and 0%, respectively. In addition, the outcome in assay [5], in assay [6], in assay [7] and in assay [8] was inactive.
With `S=C(NN=Cc1ccccn1)NC1C[C@H]2C=C[C@@H]1C2` (stereo not given in full), the growth inhibition in assay [1] is 96% (active); in assay [4] it was 99% (active). The inhibition was 51% (active) in assay [2] and -2% in assay [3]. Moreover, the outcome in assay [5], in assay [6], in assay [7] and in assay [8] was inactive.
